# Assay outcomes from PubChem.
# G9a inh: blocks human histone lysine methyltransferase G9a; Q96KQ7; G9a H3K9 monomethylation, AlphaScreen, 2 h; Potency, µM (titrated, usually from 102 µM), for inactives: top-dose activity, negative = inhibition, usual class: inhibitors; actives 8.8% (n = 350,000); AID 504332; also: % is scaled to controls: 0 for no effect and ±100 for the full control effect; nearly all actives have a fitted effect of over 75% in size
# Target sequence (Q96KQ7 913-1193 limits assumed): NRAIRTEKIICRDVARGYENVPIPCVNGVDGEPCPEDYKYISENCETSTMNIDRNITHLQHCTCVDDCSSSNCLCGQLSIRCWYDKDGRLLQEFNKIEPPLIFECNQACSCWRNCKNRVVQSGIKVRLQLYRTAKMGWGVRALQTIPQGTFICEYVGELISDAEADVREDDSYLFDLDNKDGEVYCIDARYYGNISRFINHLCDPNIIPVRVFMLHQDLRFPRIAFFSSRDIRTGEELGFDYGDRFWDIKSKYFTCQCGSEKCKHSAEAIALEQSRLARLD
#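 G9a (20 nM) was preincubated 15 min with compound, then reacted 2 h at room temperature with 500 nM biotin-H3K9 peptide and 20 µM SAM. Monomethyl-H3K9 detected by AlphaScreen using anti-H3K9me1 antibody.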
# JMJD2A Tudor: blocks the human JMJD2A Tudor domain; O75164; AlphaScreen JMJD2A-Tudor / H3K4me3 peptide binding; Potency, µM (highest dose often 114 µM), inactives show top-dose activity change, negative = inhibition, actives largely listed as inhibitors; actives 4.4% (n = 390,000); AID 504339; also: % is scaled to controls: 0 for no effect and ±100 for the full control effect; nearly all actives have a fitted effect of over 50% in size
# GLS inh: glutaminase GLS (human) inhibition; O94925; AID 624170; Potency, µM (highest dose often 45.5 µM), without a hit: top-dose activity change, negative = inhibition, hits mostly inhibitors; GLS enzymatic activity, qHTS titration; actives 0.21% (n = 410,000); also: % is scaled to controls: 0 for no effect and ±100 for the full control effect
#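 Read-out is an Amplex red fluorescence increase coupled through glutamate oxidase and HRP, measured before and after 30 min room-temperature incubation. hKGA is in 45 mM KH2PO4 (pH 8.2) with 0.02% Tween-20; glutamine added as 1mM solution.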
# BAZ2B block: BAZ2B (human) inhibition; actives 4.4% (n = 360,000); AlphaScreen BAZ2B-H3K14Ac peptide displacement; Potency, µM (highest dose often 114 µM), for inactives: top-dose activity change, negative = inhibition, actives largely listed as inhibitors; Q9UIF8; AID 504333; also: % is scaled to controls: 0 for no effect and ±100 for the full control effect; nearly all actives have a fitted effect of over 60% in size
#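 AlphaScreen luminescence quantifies BAZ2B engagement of H3K14Ac peptide; the protein and biotinylated peptide are both at 50 nM final, buffer PBS pH 7.4 with 0.01% Tween-20, all steps at room temperature.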
# HP1b chromo inh: blocks HP1-beta chromodomain binding to methylated histone tails; P83916; AlphaScreen HP1-beta / biotin-H3K9me3 peptide binding; Potency, µM (titrated, usually from 114 µM), for the others: top-dose activity change, negative = inhibition, usual class: inhibitors; actives 0.56% (n = 390,000); AID 540317; also: nearly all actives have a fitted effect of over 70% in size
# Target sequence (P83916 whole entry, looked up): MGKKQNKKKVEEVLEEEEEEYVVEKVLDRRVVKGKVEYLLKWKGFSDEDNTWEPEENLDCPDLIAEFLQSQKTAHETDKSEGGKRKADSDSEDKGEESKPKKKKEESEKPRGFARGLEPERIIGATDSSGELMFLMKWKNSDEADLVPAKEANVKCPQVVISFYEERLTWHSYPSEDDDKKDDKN
#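 Compound inhibition of the preformed complex between 50 nM HP1-beta and 50 nM biotinylated H3K9me3 peptide was read by AlphaScreen. Buffer was PBS pH 7.4 with 0.01% Tween-20. Incubations ran 30 min at room temperature, with 10 ug/mL donor/acceptor beads.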
# * hit, by the source's call; ? = inconclusive; nt = not tested or not shown; [ ] = remark or other dose. A selection: hits, their analogues and other compounds. The true share with any hit is near 10%. Calls follow the shape of the dose curve; as a rule, active = well fitted curve in the direction sought with a large enough effect; inconclusive = small, poorly fitted or top-dose-only effect, or another doubt; inactive = no such curve, though single readings can be large; an effect the other way counts as inactive or inconclusive. Potency is read from the fitted curve at half-maximal effect.
SMILES,G9a inh,JMJD2A Tudor,GLS inh,BAZ2B block,HP1b chromo inh
CCc1ccc(CNC(=O)C2CCN(C(=O)c3ccc(-n4c(C)cc5ccccc54)s3)CC2)cc1,-29%[59 µM],-28%,13%,?,23%
CCN(CC)c1ccc(/C=N/c2sc3c(c2C#N)C2CCN3CC2)c(O)c1,?,?,8%,?,?
COc1cc2cc(C(=O)N3CC(COS(C)(=O)=O)c4ccc(O)cc43)[nH]c2c(OC)c1OC (centres undefined),nt,?,-3%,nt,6%
O=C1NC(=O)N(CCc2ccc(F)cc2)C(=O)/C1=C\C=C\c1ccccc1,?,-29%,79%,-24%,23%
O=C(O)[C@@H]1CCN1,-2%[59 µM],nt,nt,nt,nt
COc1ccc(/C=C/C2=CCN(C)CC2)cc1,79µM*,-18%,18%,-21%,28%
CC1(c2ccc(Cl)cc2Cl)OCC(Cn2cncn2)O1 (centres undefined),?,-15%,2%,71µM*,-2%
CN(C)CCO,23%[59 µM],nt,-7%,nt,nt
CCn1c(O)c(C=NCc2ccccc2)c(=O)[nH]c1=S,?,-21%,8%,-19%,6%
CCCOc1ccc(N2CC(C(=O)Nc3ccccc3F)CC2=O)cc1 (centres undefined),?,-8%,7%,2%,27%
CCN(CC)c1ccc(NC(=O)c2cccc(C)c2)cc1S(=O)(=O)Nc1ccccc1OC,3.5µM*,?,1%,-37%,?
c1ccc(Nc2ccc(Nc3ccccc3)cc2)cc1,10%[0.501 µM],20µM*,21%,28µM*,?
COc1ccc(OC)c([C@H](O)[C@H](C)N)c1,19%[21.5 µM],nt,nt,nt,nt
COC(=O)C1=C(c2cc3ccccc3o2)C[C@@H]2CC[C@H]1N2C(=O)NC(C)C,nt,40µM*,2%,nt,52%
CN1CCN(/N=C/c2c(O)n(C)c(=O)n(C)c2=O)CC1,28µM*,-8%[57.1 µM],44%,-12%,18%
Cc1c(C=C2C(=O)N(C)C(=S)N(C)C2=O)c2ccccc2n1CC(=O)NCC1CCCO1 (centres undefined),14µM*,-27%,1%,?,-5%
Fc1ccc(N2CCN(Cc3cc4c(cc3Br)OCO4)CC2)cc1,-33%,?,2%,-9%,-11%
O=c1oc2ccccc2c(O)c1C(c1ccc([N+](=O)[O-])cc1)c1c(O)c2ccccc2oc1=O,40µM*,?,?,56µM*,1%
NC(Cn1ccc(=O)c(O)c1)C(=O)O (centres undefined),5%[2.33 µM],nt,nt,nt,nt
COc1ccc(/C=C2/C(=O)NC(=O)N(Cc3ccco3)C2=O)cc1,10µM*,nt,nt,32µM*,nt
CN1CCN(Cc2ccc(Br)s2)CC1,4µM*,5.6µM*,22%,?,?
CCC(C)N1C(=O)NC(=O)C2(Cc3cc(C)ccc3N(C)C2)C1=O (centres undefined),?,-13%[57.1 µM],-1%,nt,50%
CC1CCCCC1n1c(-c2cccnc2)n[nH]c1=S (centres undefined),14µM*,7.1µM*,-1%,-6%,54%
CCC(C)N1C(=O)/C(=C\c2cc3c4c(c2)CCCN4CCC3)C(=O)NC1=S (centres undefined),45µM*,14µM*,-4%,?,?
COc1ccc(C(CC(C)=O)c2c(O)c3ccccc3oc2=O)cc1OC (centres undefined),nt,nt,-2%,nt,nt
COc1ccc(N/N=C/c2c(O)n(-c3ccc(C)c(C)c3)c(=O)[nH]c2=O)cc1,1µM*,35µM*,27%,-36%,-14%
COc1ccc(OC)c(C2C(C#N)=C(N)Oc3c2c(C)nn3-c2ccc(C)cc2)c1 (centres undefined),25µM*,-18%[11.4 µM],34%,50µM*,?
